Shiga toxin inh: inhibitors of Shiga toxin in Vero cells; Vero cells, Shiga toxin protein synthesis inhibition reporter; 9.2% of 290,000 active; inhibition, % at 38.7 µM; in the data active = inhibition mostly above about 28%, no sharp cut-off; inactive = mostly below about 43%
Marburg entry inh: Marburg virus entry inhibition; Marburg virus pseudotyped entry inhibition, cell reporter; Potency, µM (titrated, usually from 37.8 µM), most hits filed as inhibitors; 1.8% of 300,000 active; calls by dose curve; tested in HEK293 cells
LASV entry inh: Lassa virus entry inhibition; Lassa virus pseudotype entry inhibition, cell reporter; Potency, µM (titrated, usually from 37.9 µM), usual class: inhibitors; 1.2% of 300,000 active; AID 540256; calls by dose curve; tested in HEK293 cells; also: nearly all actives have a fitted effect of over 50% in size
CHX counter: counter-screen hit for Shiga toxin inhibitors, cycloheximide. cell reporter, cycloheximide protein synthesis inhibition counterscreen. max response, %. 12% of 300,000 active. AID 2314; in the data active = max response mostly above about 13%, no sharp cut-off; inactive = mostly below about 14%; also: read at 38.3 µM for the half of the compounds with a filed dose
Of the large screens only hits and unclear results are named; the others gave an inactive call; ! = not active in a repeat. Shown are actives, neighbours in structure and some others; about 12% of the full set was active somewhere.

CC12C(=O)N(Cc3ccco3)C(=O)C1C1c3ccccc3C2c2ccccc21 (stereo not given)	Marburg entry inh inconclusive, CHX counter 46.0
CCN1C(=O)N(S(=O)(=O)C(F)(F)F)C(c2ccccc2)C(C(=O)OC)=C1C (stereo not given)	LASV entry inh inconclusive (no result: Shiga toxin inh, CHX counter)
O=C(CCNC(=O)c1ccccc1Cl)NN=Cc1ccccc1[N+](=O)[O-]	LASV entry inh inconclusive (no result: Shiga toxin inh, CHX counter)
CCOC(=O)c1sc2nc(C)n(CC(=O)Nc3cccc(Cl)c3)c(=O)c2c1C	none (no result: Shiga toxin inh, CHX counter)
CC/C(=N\NC(N)=O)c1ccc(OC(F)F)cc1	none
CC(=O)NCc1cc(-c2nn(C)c(=O)c3ccccc23)ccc1C	none
COc1ccc(CNC(=O)CN2C(=O)CSc3ccc(S(=O)(=O)N4CCC(C)CC4)cc32)cc1	none (no result: Shiga toxin inh, Marburg entry inh, CHX counter)
CC(C)CN(C(=O)c1ccco1)c1nc2ccccc2s1	CHX counter active
Cc1ccccc1NS(=O)(=O)c1ccc(C(=O)NCC(c2ccccc2)N(C)C)cc1 (stereo not given)	Marburg entry inh 11µM
NC(N)=NS(=O)(=O)c1ccc(N/C=C/C(=O)c2ccc(Cl)c(Cl)c2)cc1	none (no result: Marburg entry inh, LASV entry inh)
COC(=O)CCC(=O)c1oc2ccc(OC)cc2c1N	Marburg entry inh inconclusive, CHX counter 40
CC(C)c1ccc(NC(=S)NC2CCN(Cc3ccccc3)CC2)cc1	Marburg entry inh inconclusive, LASV entry inh 18µM
CC(=O)n1nc(-c2ccccc2)nc1NCc1ccc(F)cc1	CHX counter 19.5
COC(=O)c1ccc(CNC(=O)C23CC4CC(CC(C4)C2)C3)cc1	none
Cc1ccc(N=C2SC(C(=O)Nc3ccc(OC(F)(F)F)cc3)C(N)=C2C(=O)Nc2c(C)cc(C)cc2C)cc1 (stereo not given)	Marburg entry inh inconclusive, LASV entry inh inconclusive
CCCc1c(C(=O)NNc2ccccc2OC)cnn1-c1ccccc1	Shiga toxin inh 41, Marburg entry inh inconclusive, CHX counter 23
CCOC(=O)c1cccc(-n2nnc3c(sc4nc(C)c(Br)c(C)c43)c2=O)c1	none (no result: Shiga toxin inh, CHX counter)
CCN(CCn1cccn1)C(=O)c1ccc(OC2CCN(C(=O)COC)CC2)cc1	CHX counter 21.5
COc1ccccc1NC(=O)CSc1nnc(CCC(=O)Nc2ccccc2F)n1C	none (no result: Marburg entry inh, LASV entry inh)
Cn1ncc2c(=O)n(CC(=O)NC34CC5CC(CC(C5)C3)C4)cnc21	none
CCN(CC)CCCNc1nc2cc(OC)c(OC)cc2c2nc(-c3ccccc3)nn12	Marburg entry inh inconclusive, LASV entry inh inconclusive
CC(C)(C)n1ncc2c(=O)n(CC(=O)c3ccc(Cl)cc3)cnc21	Shiga toxin inh 84, Marburg entry inh inconclusive, LASV entry inh inconclusive, CHX counter 78
CSc1nnc(NC(=O)c2nc(S(=O)(=O)Cc3cccc(C)c3)ncc2Cl)s1	Shiga toxin inh 104, Marburg entry inh inconclusive, LASV entry inh inconclusive, CHX counter 62
Fc1ccccc1CSCc1nc2ccccc2[nH]1	Shiga toxin inh 100.5, CHX counter 25.2 (no result: Marburg entry inh, LASV entry inh)
Cc1cccc(C(=O)Nc2nc(-c3ccc(Br)cc3)ns2)c1	none (no result: Shiga toxin inh, CHX counter)
CC[N+]1(C)CC2CCC(C)(C1)C2(C)C (stereo not given)	none (no result: Marburg entry inh, LASV entry inh)
C#CCCCON=C1C[C@@H](O)[C@H](O)[C@H]2[C@@H]3C(=O)N(Cc4ccccc4)C(=O)[C@@H]3CC[C@H]12	none (no result: Shiga toxin inh, LASV entry inh, CHX counter)
Cc1cnc(NC(=O)C2(c3ccccc3)CC2)s1	Shiga toxin inh 74, CHX counter 20
O=C(Nc1ccc(N2CCCC2)cc1)c1ccc(Br)cc1	CHX counter 12 (no result: Marburg entry inh, LASV entry inh)
CC1=CCC(C(=O)O)C(C(=O)Nc2ccc(-c3nc4ccc(C)cc4s3)cc2)C1 (stereo not given)	Shiga toxin inh 104.4, Marburg entry inh inconclusive, CHX counter 53.7
CC12C=C(/C=C/CCc3ccco3)C(C)(C1)C(CCc1ccco1)CC2=O (stereo not given)	none (no result: Shiga toxin inh, LASV entry inh, CHX counter)
O=C(NC12CC3CC(CC(C3)C1)C2)N1CCN(C(=O)C2CCCO2)CC1 (stereo not given)	CHX counter 11
CCC(=O)Nc1nnc(SCC(=O)Nc2ccc3c(c2)OCO3)s1	none
Cc1cc([N+](=O)[O-])ccc1N	Marburg entry inh inconclusive (no result: Shiga toxin inh, CHX counter)
Cc1ccc(OCCOCCN2CCN(C)CC2)c(C(C)(C)C)c1	none (no result: Marburg entry inh, LASV entry inh)
COc1ccc(-c2cc3c(nn2)-c2ccccc2C3=O)cc1	Marburg entry inh inconclusive, LASV entry inh inconclusive
COc1ccc(C(=O)Nc2ccc(N3CCN(C)CC3)cc2)cc1OC	Shiga toxin inh 48, Marburg entry inh inconclusive, CHX counter 30
CCN(Cc1cnn(C)c1)C(=O)c1cc(COc2cc(C)c(Cl)c(C)c2)on1	CHX counter 24
CCN(CC)c1cccc(OC(=O)c2cccnc2Cl)c1	none (no result: LASV entry inh)
Cc1ccc(S(=O)(=O)Nc2ccccc2CNc2ccc(Br)cn2)cc1	Marburg entry inh inconclusive
COc1ccc(/C=C(/C#N)c2nc(-c3cc4ccccc4oc3=O)cs2)cc1	none (no result: Shiga toxin inh, Marburg entry inh, CHX counter)
O=C(O)c1ccc(/C=C/c2nc3sc4c(c3c(=O)[nH]2)CCC4)cc1	none
COCCNCCCCOc1ccc(Br)cc1C	Marburg entry inh inconclusive, LASV entry inh inconclusive
O=C(NCc1nnnn1-c1ccc(Cl)cc1)c1ccc(Br)o1	none (no result: Shiga toxin inh, CHX counter)
O=C(CCN1CCC(c2ccccc2)C1)c1cccs1 (stereo not given)	Marburg entry inh inconclusive, LASV entry inh inconclusive
COc1ccc(S(=O)(=O)N(CC(=O)N2CCC(C)CC2)c2ccc(C)cc2)cc1	LASV entry inh 7.1µM (no result: Shiga toxin inh, CHX counter)
CCCN(CCC)C(=O)c1cc(S(=O)(=O)N2CCCCC2)c[nH]1	none (no result: Marburg entry inh, LASV entry inh)
Cn1ncc2c(Nc3ccc(Cl)c(Cl)c3)ncnc21	CHX counter 36 (no result: Marburg entry inh, LASV entry inh)
CCCCCCNC(=O)N[C@H](Cc1ccc(O)cc1)C(=O)NCCC[C@H]1CN2C(=NC[C@H]2CCC)N1CC1CCC1	none (no result: Marburg entry inh, LASV entry inh)
Oc1ccccc1-c1nc2cnccn2c1Nc1ccc2c(c1)OCCO2	Shiga toxin inh 50.9, CHX counter 30.3
COc1cccc(/C=C2\N=C3CCCCCN3C2=O)c1	Shiga toxin inh 106.4, Marburg entry inh inconclusive, CHX counter 51.8
Cc1ncoc1C(=O)Nc1cccc(Cl)c1C	LASV entry inh inconclusive, CHX counter 16
CC(=O)Nc1ccc(SCC(=O)c2cc(C)n(-c3ccccc3F)c2C)cc1	Shiga toxin inh 125, Marburg entry inh 6.5µM, LASV entry inh inconclusive, CHX counter 74
Cc1cccnc1NC(=O)c1ccccc1-c1ccccc1C(=O)Nc1ncccc1C	LASV entry inh 7.3µM
Cc1cccc(NC(=O)c2ccccc2O)c1C	Shiga toxin inh 49, CHX counter 34
Cc1cccc(C2=N/C(=C\c3cccs3)C(=O)O2)c1	none (no result: Marburg entry inh, LASV entry inh)
O=C(NCC1CCCO1)c1cc2cc(F)ccc2[nH]1 (stereo not given)	Shiga toxin inh 38, CHX counter 27 (no result: Marburg entry inh, LASV entry inh)
C(=N\NC(=Nc1ccccc1)c1ccccn1)/c1ccccn1	Marburg entry inh inconclusive, LASV entry inh inconclusive, CHX counter 14
COc1cccc(C(=O)NCC2CCCO2)c1 (stereo not given)	none (no result: LASV entry inh)
COc1ccc(OC)c(N=C(N)N=C(N)N)c1	none (no result: Marburg entry inh, LASV entry inh)
CC(=O)Nc1ccc(S(=O)(=O)N2CC3(C)CC2CC(C)(C)C3)cc1 (stereo not given)	Marburg entry inh inconclusive, LASV entry inh inconclusive
O=C(NC1CCCCC1)C(c1cccs1)N(CCCN1CCOCC1)C(=O)c1ccc(-c2ccccc2)[nH]1 (stereo not given)	Shiga toxin inh 56, Marburg entry inh inconclusive, CHX counter 19
COc1cccc(C(=O)NN/C(C)=C/C(=O)C(F)(F)C(F)(F)C(F)(F)F)c1	Shiga toxin inh 66.1, LASV entry inh inconclusive, CHX counter 24.7
Brc1ccc(-c2nc3ncccn3c2Nc2ccc3c(c2)OCCO3)o1	none
